Data reported in the supplement of paper PMC10646978.
± gives the standard deviation.

Columns and labels:
Conditions in all cases: modulator concentration 10 µM
[1] = system: RAW-Dual (murine macrophage reporter line); experiment: NF-kB reporter (SEAP) activity fold change vs agonist alone; higher = enhanced NF-kB activity
Outline: (§1)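 RAW-Dual murine macrophage reporter cells were seeded at 50 000 per well in 384-well plates and pre-incubated 1 hour at 37 °C with compound pin-transferred to 10 μM final. After 1 hour, a PRR agonist was added and cells incubated overnight. Supernatant NF-κB (SEAP, QUANTI-Blue, 620 nm absorbance) and IRF (Lucia luciferase, QUANTI-Luc, luminescence) signals were divided by the mean agonist-only control on the same plate to give fold change. Two replicate plates were averaged, with errors by propagation.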

[2] = system: RAW-Dual (murine macrophage reporter line); experiment: IRF reporter (Lucia luciferase) activity fold change vs agonist alone; higher = enhanced IRF activity
Outline: as §1

[3] = system: RAW-Dual (murine macrophage reporter line); experiment: viability score (confluency relative to resting cells, overnight) (fraction); higher = more viable, active = viable (0.7 or more)
Outline: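 RAW-Dual macrophages in 384-well plates were treated overnight with compound at 10 μM final. IncuCyte imaging recorded confluency, and IncuCyte software built two confluency masks across every imaged well. The viability score expresses confluency relative to resting cells and was judged against a cutoff, which a compound met only if both masks exceeded 70% of resting cells.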

[4] = agonist: CpG ODN 1826 0.5 ug/mL

Compound	NF-kB reporter [1, 4]	NF-kB reporter ([1]; agonist: LPS 0.1 ug/mL)	NF-kB reporter ([1]; agonist: MPLA […])	IRF reporter ([2]; agonist: 3'3'-cGAMP 10 ug/mL)	IRF reporter ([2]; agonist: LPS 0.1 ug/mL)	IRF reporter ([2]; agonist: MPLA […])	viability score [3]
Cc1cc(C(=O)NCc2sc(-c3ccccc3Cl)nc2C)c(C)o1	0.883 ± 0.039	1 ± 0.081	1.09 ± 0.061	0.98 ± 0.047	1.11 ± 0.25	1.27 ± 0.44	0.984 (active)
O=C(Nc1cc(C(F)(F)F)cc(C(F)(F)F)c1)c1cccc(Br)c1	1 ± 0.09	1.02 ± 0.079	0.911 ± 0.074	0.935 ± 0.028	1.55 ± 0.27	1.19 ± 0.26	1.01 (active)
Cc1cccc(-c2cc3nc(C)c(Cl)c(O)n3n2)c1	1.04 ± 0.058	1.04 ± 0.091	0.948 ± 0.025	1.04 ± 0.039	1 ± 0.1	1.04 ± 0.24	0.996 (active)
COc1ccc(C)cc1NC(=O)CN(c1cccc(Br)c1)S(=O)(=O)c1ccccc1	0.904 ± 0.077	0.97 ± 0.053	0.915 ± 0.062	0.94 ± 0.023	1.11 ± 0.092	0.809 ± 0.18	1.02 (active)
CC1=C(C(=O)Nc2ccc(C)cn2)C(c2ccccc2Cl)C2=C(CCCC2=O)N1 (stereo not drawn)	1.01 ± 0.12	0.983 ± 0.062	0.847 ± 0.053	1.02 ± 0.034	1.43 ± 0.12	1.1 ± 0.08	1.01 (active)
CN1C(=O)C(=C2SC(=S)N(C(CCC(=O)O)C(=O)O)C2=O)c2ccccc21 (stereo not drawn)	0.793 ± 0.053	1.02 ± 0.07	0.845 ± 0.064	0.942 ± 0.035	1.28 ± 0.086	1.03 ± 0.093	1.01 (active)
Cc1cccc(Oc2ccc(NC(=O)c3ccco3)cc2)c1C	0.683 ± 0.049	0.992 ± 0.12	1.12 ± 0.049	0.483 ± 0.054	0.965 ± 0.085	1.44 ± 0.22	0.991 (active)
CCOC(=O)N1CCN(C(=O)CSc2nnc(-c3cccc(Cl)c3)o2)CC1	0.846 ± 0.18	0.96 ± 0.065	0.974 ± 0.057	0.769 ± 0.03	1.29 ± 0.1	1.04 ± 0.11	0.95 (active)
CC(=O)NC(NC(C)=O)c1cccc([N+](=O)[O-])c1	1.15 ± 0.12	1 ± 0.13	0.998 ± 0.039	0.968 ± 0.043	0.99 ± 0.085	1.05 ± 0.12	0.995 (active)
CC1(C)CC(=O)C2=C(C1)OC(N)=C(C#N)C2C1CCCCC1 (stereo not drawn)	0.983 ± 0.076	0.926 ± 0.12	0.929 ± 0.093	0.987 ± 0.089	1.33 ± 0.22	1.47 ± 0.19	1.01 (active)
CN(C)c1ccc(C=NN2C(=O)c3cccc4cccc(c34)C2=O)cc1	1 ± 0.21	1.1 ± 0.092	0.964 ± 0.11	1 ± 0.032	1.28 ± 0.23	1.36 ± 0.17	1 (active)
Nc1ncnc2c1ncn2[C@@H]1O[C@H](CO)[C@@H](O)[C@@H]1O.O	1.09 ± 0.064	1.02 ± 0.065	0.997 ± 0.058	0.714 ± 0.026	1.04 ± 0.13	1.18 ± 0.14	0.991 (active)
Brc1ccc2ncnc(NCc3ccco3)c2c1	0.856 ± 0.14	1.98 ± 0.16	2.54 ± 0.3	0.373 ± 0.021	0.647 ± 0.12	0.7 ± 0.12	0.996 (active)
CN1CCCC(n2nc(Cc3ccc(Cl)cc3)c3ccccc3c2=O)CC1.Cl (stereo not drawn)	0.135 ± 0.008	0.929 ± 0.12	1.42 ± 0.26	1.12 ± 0.14	1.19 ± 0.22	1.35 ± 0.4	0.587 (inactive)
